Screening data (PubChem BioAssay)
GDH-TPI inh: counter-screen for M. tuberculosis FBA inhibitors: GDH-TPI coupled enzymes. GDH-TPI coupled enzyme counterscreen, NADH absorbance. inhibition, % at 4.8 µM. 1.2% of 360,000 active. AID 588335; in the data active = inhibition above about 30%;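 note: 0% = DMSO wells and 100% = wells lacking the enzyme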
FadD28 binding: blocks FadD28 binding to the bisubstrate probe. fluorescence polarization. inhibition, % at 12.5 µM. 0.22% of 360,000 active. AID 588549; in the data active = inhibition above about 8.5%, passing the limit was not always enough
Mtb hypoxia rep: Mtb hypoxia fluorescent reporter inhibition | M. tuberculosis hypoxia-regulated fluorescent reporter, fluorescence | fluorescence inhibition, % (no concentration beside the values) | 0.1% of 300,000 active; in the data active = fluorescence inhibition mostly above about 23%, no sharp cut-off; inactive = mostly below about 17%
Mtb FBA inh: inhibitors of M. tuberculosis fructose-bisphosphate aldolase; P9WQA3; purified M. tuberculosis FBA, fluorescence read-out; inhibition, % at 1 µM; 2.3% of 360,000 active; in the data active = inhibition above about 27%;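 note: 0% = vehicle and 100% = reference inhibitor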
Target sequence (P9WQA3 whole entry, looked up): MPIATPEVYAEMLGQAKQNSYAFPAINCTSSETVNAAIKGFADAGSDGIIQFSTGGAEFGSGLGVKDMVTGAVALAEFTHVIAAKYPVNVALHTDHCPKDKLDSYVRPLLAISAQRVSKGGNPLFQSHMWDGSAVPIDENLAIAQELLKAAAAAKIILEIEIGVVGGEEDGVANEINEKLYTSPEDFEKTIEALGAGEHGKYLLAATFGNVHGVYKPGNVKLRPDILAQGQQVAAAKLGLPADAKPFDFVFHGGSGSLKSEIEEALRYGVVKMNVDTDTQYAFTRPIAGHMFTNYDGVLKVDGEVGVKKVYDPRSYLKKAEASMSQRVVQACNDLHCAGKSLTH
Mtb UGM inh: blocks M. tuberculosis UGM enzyme | P9WIQ1 | purified UGM, fluorescence polarization probe displacement | inhibition, % at 10 µM | 0.06% of 320,000 active | AID 504406; in the data active = inhibition above about 10%, passing the limit was not always enough
Rv3671c inh: Rv3671c (M. tuberculosis) protease inhibition | P9WHR9 | inhibition, % at 5.96 µM | 0.048% of 320,000 active | AID 2606; in the data active = inhibition above about 38%;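 note: extracellular domain of Rv3671c used as enzyme; 0% = enzyme with DMSO and 100% = no enzyme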
An asterisk follows results filed as active; . = not tested or not shown; + = active, no number; ! = not confirmed by another sample. Hits are enriched below; roughly 3.5% of the tested compounds scored in any of these assays.

SMILES	GDH-TPI inh	FadD28 binding	Mtb hypoxia rep	Mtb FBA inh	Mtb UGM inh	Rv3671c inh
O=[N+]([O-])c1cc(C=NNc2nc(-c3ccccc3)cs2)ccc1O	.	.	7.0	.	.	.
Cc1csc2ncc(C(=O)N3CCCc4ccccc43)c(=O)n12	36.5*	-0.3	4.6	5.7	-0.1	8.1
CCOC(=O)c1sc(=S)n(-c2ccccc2Cl)c1C	39.3*	-1.8	-3.5	2.5	-0.7	1.8
COc1ccc(Oc2ccc(N/C=C3\CCCC3=O)cc2)cc1	39.5*	-2.9	10.3	-2.7	-3.7	4.5
CCN(CC)CCN(C(=O)/C=C/c1cccs1)c1nc2ccc(F)cc2s1	3.9	-0.7	1.8	1.6	0.7	-8.1
c1ccc(-c2ccc(-c3ccncn3)cc2)cc1	-1.5	-0.2	12.9	116.6*	1.5	8.7
CCN(CC)C(=NS(=O)(=O)c1ccc(C)cc1)c1ccccc1	.	.	7.8	.	.	.
CC1(C)C2CC=C(C=Nn3cnnc3)C1C2 (configuration not stated)	.	.	9.8	.	.	.
O=C1N/C(=N\S(=O)(=O)c2ccccc2)S/C1=C\c1cc([N+](=O)[O-])ccc1O	10.3	19.5*	.	-17.5	-8.2	5.7
Cc1cc(C=NNC(=O)C(O)(c2ccccc2)c2ccccc2)c(C)n1-c1ccc(C(=O)O)cc1	.	.	0.2	.	.	.
Cc1cc(=O)oc2c3c(cc(OCC(=O)NCc4ccccc4)c12)OC(C)(C)CC3	27.4	-1.2	.	150.2*	1.8	-8.0
Cc1ccc(S(=O)(=O)N2CCN(CC(=O)NN=Cc3ccc(C)o3)CC2)cc1	.	.	-0.5	.	.	.
O=C(NCc1cccnc1)/C(=C\c1ccc(-c2cccc(Cl)c2)o1)S(=O)(=O)c1ccccc1	40.7*	-5.5	2.3	-0.2	2.2	-18.2
CC(C)CC1CN=C(Nc2ccccc2)N1CC1CCCCC1 (configuration not stated)	.	.	-0.4	.	.	.
COc1cc2cc(CN(Cc3cccnc3)C(=O)Nc3ccccc3)c(=O)[nH]c2cc1OC	-2.8	-8.5	-1.2	10.1	-3.0	1.5
Cc1c(-c2ccccc2)nc2ccccc2c1C(=O)Oc1ccc([N+](=O)[O-])cc1	12.7	-2.9	.	-0.3	0.4	-5.3
COc1ccccc1CNC(=O)c1ccc2nc3[nH]c4ccccc4c3nc2c1	39.5*	-0.6	-0.9	-0.5	-0.3	-56.3
COc1cc(OC)c2ccc(=O)oc2c1	12.8	-3.0	.	+	.	-5.6
Cn1cncc1C#Cc1ccc2cc(C(C)(C)O)oc(=O)c2c1	30.8*	-0.8	8.6	13.8	2.1	-8.0
O=C(c1cc2c(s1)-c1ccccc1OC2)N1CCN(c2ccccc2)CC1	24.4	-0.1	3.7	14.8	0.9	4.3
CC=CC(=O)Nc1cccc(C2=NOC3(C2)CC(C(N)=O)N(C(=O)C=CC)C3)c1 (configuration not stated)	.	.	15.5	.	.	.
CC(=NNC(=O)c1nnn(-c2nonc2N)c1COc1ccccc1)c1ccc(O)cc1	.	.	-4.6	.	.	.
CCN(CC)c1ccc(CC2C(=O)N(C)C(=O)N(C)C2=O)cc1	8.6	-4.5	-6.5	41.6*	0.2	-44.2
COc1cccc(C(=O)NN=C/C(Br)=C/c2ccccc2)c1	.	.	8.8	.	.	.
O=C(O)c1cc(N/N=C/c2ccc(N3CCOCC3)s2)ccc1Cl	22.2	45.2*	.	-3.2	.	-6.5
SMILES	GDH-TPI inh	FadD28 binding	Mtb hypoxia rep	Mtb FBA inh	Mtb UGM inh	Rv3671c inh
COC(=O)CC1c2cc(C(F)(F)F)ccc2S(=O)(=O)N1C1CCCCC1 (configuration not stated)	.	.	20.6	.	.	.
COc1cccc(-c2nnc(NC(=O)c3cccs3)s2)c1	35.4*	-0.6	3.5	1.8	0.8	-21.9
Cc1cc(C)n2nc(C(=O)NN=Cc3ccccc3Cl)nc2n1	.	.	-2.9	.	.	.
CC(=NNC(=O)CCCNc1cccc(C)c1)c1ccncc1	.	.	15.6	.	.	.
CN=C1SC(CC(=O)Nc2ccc(F)cc2F)C(=O)N1N=C(C)c1cccc(OCC(=O)O)c1 (configuration not stated)	.	.	-2.0	.	.	.
CCOC(=O)c1ccc(-n2c(CN3CCC(O)CC3)nc3ccc([N+](=O)[O-])cc3c2=O)cc1	45.5*	0.3	8.6	-0.2	-1.8	-2.1
CCOc1ccc(C=NNC(=O)C2(O)c3ccccc3-c3ccccc32)cc1	.	.	5.1	.	.	.
COc1ccc(C2CC(=O)C3=C(C2)Nc2ccccc2NC3c2coc3ccccc3c2=O)cc1OC (configuration not stated)	40.1*	0.4	-3.0	1.8	-0.4	1.9
COc1ccc(Cn2c(O)c(/C=N/NC(=O)c3ccccc3O)c(=O)[nH]c2=O)cc1	26.6	16.8*	-9.5	9.7	0.5	-12.7
O=C(N/N=C/C(Br)=C\c1ccccc1)c1cccs1	30.6*	0.4	.	-0.1	5.4	-5.5
COc1ccc(C=NNC(=O)c2ccc3c(c2)OCO3)cc1	.	.	-0.7	.	.	.
CC1CC(=O)c2c(cc3c(-c4c(O)cc(O)c5c(O)c6c(cc45)OC(C)CC6=O)c(O)cc(O)c3c2O)O1 (configuration not stated)	16.7	13.2*	.	-6.4	5.2	34.6
Nc1ccc(Cl)c(-c2nc3ncccc3o2)c1	12.4	-2.7	-2.2	0.5	0.9	-10.4
COc1ccc(C2CC(c3ccccc3O)=NN2c2ccccc2)cc1 (configuration not stated)	5.9	-1.7	11.6	4.3	2.5	2.5
Cc1cc(C(=O)NCC2CCCO2)n(-c2ccccc2)n1 (configuration not stated)	4.0	-1.6	.	-0.5	0.1	1.6
CCOC1OC(C(=O)N2CCN(Cc3ccc4c(c3)OCO4)CC2)=CC(c2ccc3c(c2)OCO3)C1CCCO (configuration not stated)	.	.	1.3	.	.	.
NC(=O)[C@@H]1CCCNc2c(I)cc([N+](=O)[O-])cc2C(=O)N[C@@H](CCC(=O)O)C(=O)N[C@@H](CO)C(=O)N1	35.3*	-0.8	.	0.0	-3.3	1.1
O=C(CC(=O)c1c(F)cccc1Cl)c1ccccc1O	33.2*	-0.5	-4.1	9.9	1.6	7.0
Cn1c2ccccc2c(=O)c2cc(C#Cc3ccccn3)ccc21	26.4	-4.1	2.5	186.2*	-0.8	-9.3
Cn1nc([N+](=O)[O-])c(C(C#N)c2ccccn2)c(Cl)c1=O (configuration not stated)	11.6	0.8	21.6	-0.9	-1.5	-6.9
CC(=O)Nc1ccc2oc(-c3ccccc3)nc2c1	-0.9	-2.4	4.1	173.1*	-0.4	-6.2
O=C(COC(=O)C1CC2CCCC(C1)C2=O)Nc1cccc(F)c1 (configuration not stated)	-0.3	-0.7	5.2	-0.7	3.7	11.6
CCOC(=O)c1cnc2c([N+](=O)[O-])cnn2c1C	37.0*	-1.3	-4.6	-0.2	-1.5	0.5
COc1ccc(OC)c(-c2oc3ccccc3c(=O)c2O)c1	18.1	-2.4	4.8	0.8	1.7	3.5
O=C(N/N=C/c1cccnc1)c1cc2c(ccc3ccccc32)o1	32.0*	-4.9	.	7.5	0.5	-6.8
COc1cc(/C=N/NC(=O)c2cnn3c(C)cc(-c4ccccc4)nc23)ccc1O	36.8*	0.7	.	-1.8	-0.1	-3.8
C=CCc1c(C)nc(C)nc1N/N=C/c1ccc(N(C)C)cc1	49.8*	-0.9	.	13.4	4.1	3.6
